# Rango complex inh: inhibitors of Rango-importin beta complex formation. Q14974. Rango CFP/YFP FRET sensor + importin beta, 45 min. Potency, µM (series often up to 92.2 µM), inactives show top-dose inhibition of complex formation. 340,000 tested, 0.031% active; calls by dose curve;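 also: potency is read from the fitted curve at half-maximal effect; 0% = DMSO wells and 100% = buffer wells lacking importin beta; nearly all actives have a fitted effect of over 15% in size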
#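 FRET biosensor Rango (snurportin 1 IBB between N-terminal EYFP and C-terminal Cerulean), 50 nM in PBS/1 mM DTT/0.02% Tween-20/0.1% BSA, preincubated 5 min RT with compound; 0.125 microM importin beta added, 45 min RT, CFP/YFP FRET ratio read.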
# KAT2A inh: inhibitors of human GCN5L2 histone acetyltransferase | GCN5L2 HAT assay, ThioGlo1 CoA-SH fluorescence | AID 504327 | Q92830 | 390,000 tested, 0.21% active | Potency, µM (series often up to 58.9 µM), for the others: at the highest dose activity change, negative = inhibition, hits mostly inhibitors; also: potency is read from the fitted curve at half-maximal effect; % is scaled to controls: 0 for no effect and ±100 for the full control effect
#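 Fluorescence readout, Ex340nm/Em540nm: ThioGlo1 (50uM final) reacts with free CoA thiol released as 20nM GCN5L2 acetylates H3(1-25) peptide (75uM) using acetyl-CoA (70uM). Compound and enzyme sat 15 min beforehand; 20 min room-temperature reaction.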
# PLK1 PBD block: inhibitors of human PLK1 polo-box domain binding. AID 720504. P53350. Plk1 PBD binding of FITC phosphopeptide, fluorescence polarization. Potency, µM, inactives show max response, negative = inhibition, hits mostly inhibitors. 360,000 tested, 2.8% active; also: potency is read from the fitted curve at half-maximal effect; series mostly up to about 57 µM; % is scaled to controls: 0 for no effect and ±100 for the full control effect; nearly all actives have a fitted effect of over 65% in size
# Target sequence (P53350 whole entry, looked up, the tested form may be a part): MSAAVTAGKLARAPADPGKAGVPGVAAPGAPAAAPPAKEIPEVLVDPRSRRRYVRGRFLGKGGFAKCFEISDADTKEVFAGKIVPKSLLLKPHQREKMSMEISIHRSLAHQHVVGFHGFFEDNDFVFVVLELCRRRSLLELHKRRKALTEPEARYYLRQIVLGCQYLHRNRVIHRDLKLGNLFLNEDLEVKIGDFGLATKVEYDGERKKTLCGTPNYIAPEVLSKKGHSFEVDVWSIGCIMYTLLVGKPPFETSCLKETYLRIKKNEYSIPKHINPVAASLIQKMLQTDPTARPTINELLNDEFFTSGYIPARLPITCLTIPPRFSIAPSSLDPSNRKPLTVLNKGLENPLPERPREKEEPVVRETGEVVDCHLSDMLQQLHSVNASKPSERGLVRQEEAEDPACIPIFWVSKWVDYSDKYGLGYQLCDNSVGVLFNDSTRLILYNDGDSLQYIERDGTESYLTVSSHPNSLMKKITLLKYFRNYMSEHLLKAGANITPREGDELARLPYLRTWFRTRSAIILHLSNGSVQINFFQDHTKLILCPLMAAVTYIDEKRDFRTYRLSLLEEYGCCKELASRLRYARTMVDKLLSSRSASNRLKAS
# PI5P4K alpha inh: inhibitors of human PI5P4K alpha. P48426. PI5P4Kalpha enzyme, ADP-Glo luminescence, 60 min; stronger effect = lower value. max response, %. 330,000 tested, 1.2% active. AID 652105; active = max response of -50% or lower; inconclusive = between -30% and -50%; inactive = -30% or higher; also: value at the top dose of about 77 µM; % is scaled to controls: 0 for no effect and ±100 for the full control effect
#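 Controls without substrate or without enzyme flank wells where PI5P4Kalpha converts substrate using 5 microM ATP (final). Incubation lasts 60 minutes at room temperature; ADP formed is read by ADP-Glo luminescence.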
# VDR inh: blocks the human vitamin D receptor | 400,000 tested, 0.93% active | Potency, µM, without a hit: max response, negative = inhibition, usual class: inhibitors | VDR-SRC2-3 peptide fluorescence polarization, 2 h; also: potency is read from the fitted curve at half-maximal effect; % is scaled to controls: 0 for no effect and ±100 for the full control effect
#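 FP read-out; VDR + SRC2-3 coactivator peptide; 23 nl compound by pintool; 2 h RT incubation; reagents held at 4 deg C, protected from light.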
# Rango release inh: inhibition of RanGTP-driven Rango-importin beta dissociation. Biochemical FRET Rango-importin beta, RanGTP-induced dissociation. 340,000 tested, 0.071% active. Potency, µM (titrated, usually from 46.1 µM), without a hit: at the top dose activity change, negative = inhibition. AID 540253; calls by dose curve; also: potency is read from the fitted curve at half-maximal effect; % of control where 0% means no effect; nearly all actives have a fitted effect of over 45% in size
#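 FRET read at 45 min, room temperature: inhibitors block the CFP/YFP signal rise when RanGTP (0.6 uM Ran, 2 mM GTP, 0.2 uM RCC1) frees Rango (0.1 uM) from importin beta (0.25 uM). Pre-read after 5 min compound exposure flags interference.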
# ADP-Glo interf: interferes with ADP-Glo detection without enzyme present. 1,100 tested, under 10 active. Potency, µM (titrated, usually from 76.9 µM), inactives show at the highest dose activity change, negative = inhibition, most hits filed as inhibitors. shares compounds with PI5P4K alpha inh. ADP-Glo detection counter-screen, luciferase luminescence, no enzyme
# TbPYK confirm: Trypanosoma brucei pyruvate kinase inhibition, cherry-pick confirmation | shares compounds with PLK1 PBD block | recombinant TbPYK, Kinase-Glo ATP luminescence | Potency, µM (series often up to 76.9 µM), without a hit: top-dose activity change, negative = inhibition, actives largely listed as inhibitors | 890 tested, 67% active | AID 720569; also: potency is read from the fitted curve at half-maximal effect; % is scaled to controls: 0 for no effect and ±100 for the full control effect; nearly all actives have a fitted effect of over 70% in size
# TbPYK orthogonal: inhibits T. brucei pyruvate kinase in orthogonal ADP-Glo assay. Potency, µM (top dose mostly 76.9 µM), inactives show at the top dose activity change, negative = inhibition, hits mostly inhibitors. 890 tested, 62% active. shares compounds with PLK1 PBD block. recombinant TbPYK, ADP-Glo luminescence, 60 min. AID 720584; also: potency is read from the fitted curve at half-maximal effect; % is scaled to controls: 0 for no effect and ±100 for the full control effect; nearly all actives have a fitted effect of over 75% in size
# Numbers without * were called inactive; ? = inconclusive; . = no result given. Only some compounds are listed: those with a hit (about 3.6% of all), similar ones and a draw of the others. Unless noted, calls follow the shape of the dose curve; as a rule, active = well fitted curve in the direction sought with a large enough effect; inconclusive = small, poorly fitted or top-dose-only effect, or another doubt; inactive = no such curve, though single readings can be large; an effect the other way counts as inactive or inconclusive.
SMILES,Rango complex inh,KAT2A inh,PLK1 PBD block,PI5P4K alpha inh,VDR inh,Rango release inh,ADP-Glo interf,TbPYK confirm,TbPYK orthogonal
O=S(=O)(c1ccc2nc(-c3ccco3)c(-c3ccco3)nc2c1)N1CCOCC1,?,?,?,-78*,-23%,?,-4%,20µM*,25µM*
CC(C)Sc1nc(N2CCOCC2)c2c(c1C#N)CC(C)(C)N(C)C2,?,-15%,2.7µM*,-53*,?,?,1%,-11%,-6%
COc1ccc(OC)c(C2CC(=O)N3CN(c4cccc(Cl)c4)CSC3=C2C#N)c1 (stereo not drawn),0%,25µM*,-8%,-77*,50µM*,-13%,-11%,?,40µM*
COc1ccc(OC)c(C2CC(=O)N3CN(c4cccc(Cl)c4C)CSC3=C2C#N)c1 (stereo not drawn),?,25µM*,?,-64*,32µM*,?,-6%,16µM*,7.9µM*
O=C(O)c1cccc(N2C(=O)C=CC2=O)c1,.,.,12µM*,?,.,.,.,25µM*,35µM*
COc1ccccc1-n1c(=S)[nH]c2c(sc(=S)n2-c2ccccc2)c1=O,2%,1%,-16%,-12,-14%,-7%,.,32µM*,18µM*
CCOC(=O)c1c(Oc2ccc(OC)cc2)nnc(-c2ccccc2)c1-c1ccccc1,.,-7%,.,.,19%,.,.,.,.
N#C/C(=C\c1ccc(C(=O)O)cc1)c1ccccn1,1%,-3%,-7%,?,-9%,-8%,.,?,2%
N#CC1=C2SCN(c3ccccc3)CN2C(=O)CC1c1c(Cl)cccc1Cl (stereo not drawn),0%,11µM*,13µM*,-75*,22µM*,-4%,-6%,3.2µM*,2.5µM*
CN(C)c1ccc(/C=C/C=C2/SC(=S)N(c3ccccc3)C2=O)cc1,-3%,0%,-3%,?,42%,1%,.,.,.
CCN(C(=O)c1cnc(N2CCOCC2)c2ccccc12)c1cc(C)ccc1C,.,2%,.,.,5%,.,.,.,.
COc1ccccc1NC(=O)c1nc[nH]c1C(=O)Nc1ccccc1OC,0%,-6%,?,-3,2%,-17%,.,.,.
Nc1ccc(Sc2ccccc2)nc1,-4%,.,-4%,1,-13%,13%,.,.,.
Fc1cccc(/C=N/Nc2nccnc2Cl)c1,-1%,-17%,-22%,?,-12%,0%,.,?,0%
COc1ccc(NC(=O)CC2C(=O)N(c3ccccc3)C(=O)N2Cc2cccnc2)cc1 (stereo not drawn),.,2%,.,.,16%,.,.,.,.
CCC(Oc1ccccc1)C(=O)Nc1cc(-c2ccccc2OC)nn1-c1ccccc1 (stereo not drawn),.,-15%,.,.,0%,.,.,.,.
COc1ccc(C=C2CCc3ccccc3C2=O)cc1,.,.,4%,?,.,.,.,25µM*,12%
CC(=O)c1ccc(N2CCN(c3ncnc4c3cnn4-c3cc(Cl)ccc3C)CC2)cc1,.,-8%,.,.,-2%,.,.,.,.
N#CC1=C2SCN(c3ccccc3)CN2C(=O)CC1c1cccs1 (stereo not drawn),-5%,?,27µM*,-73*,?,-15%,-8%,2.8µM*,2.5µM*
N#Cc1ccc(CS(=O)(=O)c2ccccc2)cc1,.,.,.,.,4%,.,.,.,.
O=C(NCCN1CCOCC1)c1ccc(Cl)c(Cl)c1,-2%,-2%,0%,0,3%,1%,.,.,.
Cc1ccc2c(c1)-c1onc(C(=O)N(C)c3cccc(C(F)(F)F)c3)c1CO2,.,-16%,.,.,3%,.,.,.,.
COc1ccccc1-c1ccc(C(=O)O)o1,-3%,-2%,-11%,-2,?,-8%,.,.,.
CC(C(=O)N1CCCC1)N(c1ccc(Cl)cc1)S(C)(=O)=O (stereo not drawn),.,.,-7%,1,.,.,.,.,.
CCc1ccc(-c2csc3ncn(CC(=O)NCc4ccco4)c(=O)c23)cc1,4%,11%,-1%,-16,5%,15%,.,.,.
SMILES,Rango complex inh,KAT2A inh,PLK1 PBD block,PI5P4K alpha inh,VDR inh,Rango release inh,ADP-Glo interf,TbPYK confirm,TbPYK orthogonal
N#CC1=C2SCN(c3ccccc3)CN2C(=O)CC1c1ccccc1Cl (stereo not drawn),0%,28µM*,27µM*,-82*,28µM*,-3%,-9%,7.9µM*,5.6µM*
CC1(C)Cc2c(sc(NC(=O)/C=C/C(=O)O)c2C#N)CO1,0%,-4%,-4%,?,-16%,-1%,.,.,.
CCN1CCC2(CC1)N=C(c1ccc(F)cc1)C(=S)N2C(=O)c1ccc(C(C)(C)C)cc1,0%,-11%,9.5µM*,-29,79µM*,7%,.,13µM*,18µM*
COc1ccc(N2C(=O)CC(Sc3ncn[nH]3)C2=O)c(OC)c1 (stereo not drawn),2%,-12%,30µM*,.,0%,5%,.,?,?
COC(=O)c1ccc2nc(-c3ccco3)c(Cc3ccc(OC)cc3C)n2c1,.,.,27µM*,-80*,.,.,1%,7.1µM*,7.9µM*
CC(C)(NC(=O)c1ccccc1)c1nc2ccccc2s1,6%,-13%,12µM*,-82*,?,-6%,-4%,8.9µM*,10µM*
Clc1cccc(Cc2c(-c3ccco3)nc3ccc(Br)cn23)c1,.,.,11µM*,-82*,.,.,-2%,?,?
CCOC(=O)c1c(NS(=O)(=O)c2ccc(Br)cc2)sc2c1CCC2,-5%,.,21µM*,-55*,-27%,?,-1%,35µM*,?
O=C1C=CC(=O)N1c1ccc(-c2nc3ccccc3o2)cc1,.,.,8.4µM*,-60*,.,.,.,-95%,11µM*
CSCc1ccc(C(=O)NCCSc2ccc(Br)cc2)cc1,2%,-8%,-24%,16,-11%,1%,.,.,.
O=c1c2cc(N3CCOCC3)ccc2[nH]c(=S)n1CCN1CCCC1,?,-19%,-7%,.,12%,-2%,.,.,.
COc1cccc(C2CC(=O)N3CN(c4cccc(Cl)c4C)CSC3=C2C#N)c1OC (stereo not drawn),-1%,22µM*,27µM*,-93*,22µM*,-3%,-14%,18µM*,6.3µM*
